Akt phos inh – Akt phosphorylation inhibition. 360,000 tested, 0.32% active. Neuro2A IGF-stimulated pAkt S473 HTRF, 20 min; hits give low values. activity change, % for hits at 50 µM; in the data active means activity change below about -80%; inconclusive means mostly about -51% to -80%
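Neuro2A cells (4,500/well, DMEM with 0.5% FBS) were treated with compound at a single 50 µM final concentration, stimulated with 6 nM IGF for 20 min at 37 °C, and lysed. Phospho-Akt Ser473 was read by HTRF as 665/615 ratio ×10^4.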
LDHA block – inhibitors of human lactate dehydrogenase A; P00338; activity change, % (values are at about 110 or 230 µM); 480,000 tested, 0.15% active; purified LDHA, NADH/diaphorase-resazurin fluorescence; hits give low values; in the data active means activity change below about -30%; inconclusive means mostly about -25% to -30%
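LDH5 2 nM; NADH 0.06 mM, pyruvate 0.2 mM; 200 mM Tris pH 7.4, EDTA, Tween-20; 5 min RT. Detection: diaphorase 0.133 mg/mL + resazurin 37 µM, fluorescence ex540/em590 at 0 and 20 min; normalized to enzyme-free and DMSO wells.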
DRD3 agonist – D3 dopamine receptor (human) agonism; 410,000 tested, 0.58% active; max activation, %; P35462; D3R DiscoveRx beta-arrestin cells, luminescence, 90 min; in the data active means max activation above about 30%
Target sequence (P35462 whole entry, looked up): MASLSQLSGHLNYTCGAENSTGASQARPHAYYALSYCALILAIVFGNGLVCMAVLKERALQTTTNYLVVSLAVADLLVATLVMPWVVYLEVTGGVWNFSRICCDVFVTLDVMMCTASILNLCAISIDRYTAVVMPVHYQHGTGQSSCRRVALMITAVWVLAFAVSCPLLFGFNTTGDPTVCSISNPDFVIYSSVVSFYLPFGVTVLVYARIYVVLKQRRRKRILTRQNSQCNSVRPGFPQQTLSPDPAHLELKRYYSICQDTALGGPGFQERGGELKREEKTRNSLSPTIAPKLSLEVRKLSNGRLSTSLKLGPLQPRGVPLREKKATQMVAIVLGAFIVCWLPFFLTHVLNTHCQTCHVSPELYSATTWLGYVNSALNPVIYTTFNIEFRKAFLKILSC
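Agonist mode: compounds and dopamine controls were applied to plated cells for 90 min at 37 degrees C after an overnight attachment at 1500 cells/well. Luminescent read-out followed 30 - 60 minutes at room temperature with DiscoveRx detection reagent.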
RGS4 inh – inhibitors of human regulator of G protein signaling 4; Potency, µM (highest dose often 114 µM), actives largely listed as inhibitors; AID 504845; 390,000 tested, 0.039% active; Transcreener GDP fluorescence polarization, RGS4-accelerated GTP hydrolysis; P49798; active means well fitted inhibition curve with a large enough effect; inconclusive means small, poorly fitted or top-dose-only effect; inactive means no such curve, though single readings can be large or run the other way; further: nearly all actives have a fitted effect of over 75% in size
Target sequence (P49798 whole entry, looked up): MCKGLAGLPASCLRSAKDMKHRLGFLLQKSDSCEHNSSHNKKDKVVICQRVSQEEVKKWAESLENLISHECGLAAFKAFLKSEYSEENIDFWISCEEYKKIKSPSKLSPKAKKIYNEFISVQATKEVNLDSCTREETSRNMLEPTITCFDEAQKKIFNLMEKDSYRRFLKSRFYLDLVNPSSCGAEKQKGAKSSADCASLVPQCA
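MLSMR compounds (23 nl, pin-transferred) preincubated 10 min at room temperature with a 500nM (2x) first reagent, then RGS4 at 900nM (2x) plus Transcreener GDP mix added; fluorescence polarization (620/688 nm) read before and after 90 min at 30 °C.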
PI4K2A inh – blocks human PI4K2A kinase activity | Q9BTU6 | purified PI4K2A, ADP-Glo luminescence, 1 h; hits give low values | activity change, negative = inhibition, % at 76.9 µM | 420,000 tested, 0.13% active | AID 1346378; in the data active means activity change below about -50%; inconclusive means mostly about -30% to -49%
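In this quantitative HTS, ADP production by PI4K2A was quantified luminescently after 1 h at ambient temperature; 100 microM adenosine served as plate-quality control.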
D3 antag – antagonists of human D3 dopamine receptor; max response, negative = inhibition, %; 360,000 tested, 2.5% active; D3R cells, DiscoveRx beta-arrestin luminescence, antagonist mode; hits give low values; P35462; in the data active means max response below about -50%; inconclusive means no clear call, values can overlap the other calls
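Cells expressing the human receptor were seeded at 1500 cells/well, incubated overnight at 37 degrees C in 5% CO2, then exposed to library compounds with dopamine controls for 90 minutes at 37 degrees C before luminescent detection.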
Numbers stand for hits; i = inactive; ? = inconclusive; nt = no result shown; ! = repeats disagree; [ ] = remark or other dose. Most compounds without a hit are left out; they make up all but 2.8% or so of the library.

SMILES | Akt phos inh | LDHA block | DRD3 agonist | RGS4 inh | PI4K2A inh | D3 antag
CC(=O)NCC(=O)OCc1ccc(COC(=O)CNC(C)=O)cc1 | nt | i | nt | nt | nt | nt
CCOC(=O)CNS(=O)(=O)c1ccc2c3c(cccc13)C(=O)N2CC | i | i | i | i | i | i
CC(C)c1ccccc1OCC(O)CN1CCN(S(=O)(=O)c2ccc([N+](=O)[O-])cc2)CC1 (centres undefined) | i | i | i | i | i | -54.9
Cc1nnc(SCC(=O)Nc2ccc(OC(F)F)c(Cl)c2)n(N)c1=O | i | -36 | i | i | i | i
O=C(Cn1nnc(-c2ccsc2)n1)N1CCC(c2nc3ccccc3s2)CC1 | nt | i | nt | nt | nt | nt
Cc1ccc(C(=O)Nc2c(-c3ccc(Cl)cc3)[nH][nH]c2=O)cc1 | i | i | i | nt | ? | -69.9
Cc1ccc2nc(Nc3ccc4[nH]c(=O)[nH]c4c3)c(-n3nc(C)cc3C)nc2c1 | i | i | 69 | i | i | i
Cc1ccc(-c2csc3ncnc(Sc4nnc(CN5CCCCCC5=O)o4)c23)cc1 | i | i | i | i | i | -69
Cc1nnc(SCC(=O)c2cc(C)n(-c3c(C)n(C)n(-c4ccccc4)c3=O)c2C)s1 | nt | i | i | i | i | i
O=C1Cc2cc(C(=O)CSc3ccc4c(c3)OCCCO4)ccc2N1 | nt | i | nt | nt | nt | nt
CC[C@]12c3[nH]c4ccccc4c3CCN1C(=O)C(CC(=O)NCCCN(C)C)C[C@@H]2C(=O)N1CCN(C(=O)C2CC2)CC1 (some centres undefined) | i | i | i | i | i | -59.2
CCN(Cc1ccncc1)C(=O)C(C)C | nt | i | nt | nt | nt | nt
COc1ccc(/C=N\n2nnc3ccccc32)cc1 | i | i | i | i | -59 | i
CCNc1nc(-c2sc(NC(=O)C(C)(C)C)nc2C)c(-n2cc(-c3ccccc3)nn2)s1 | i | i | 31 | nt | i | i
Cc1cc(-n2c(SCC(=O)NC(C)(C)C)nc3ccsc3c2=O)ccc1F | nt | i | nt | nt | nt | nt
Cc1ccc2nc(SCc3nc4cc(Cl)ccc4c(=O)[nH]3)[nH]c2c1 | i | i | i | i | i | i
O=S1(=O)C=C(Sc2nc3ccccc3s2)c2ccccc21 | -108% | i | i | ? | i | -98
COc1cccc(C#Cc2c(C=O)n(C)c3ccccc23)c1 | i | i | 56 | i | i | i
CCNC(=O)/C(C#N)=C/c1c(N2CCN(c3ccccc3)CC2)nc2c(C)cccn2c1=O | i | i | i | i | i | -69
CC(Nc1ccc(N)cc1Cl)c1ccccc1 (centres undefined) | nt | i | nt | nt | nt | nt
COc1nc(-c2ccc(Cl)cc2)ccc1-c1noc(-c2ccco2)n1 | i | -37 | i | i | i | i
COc1cc(-c2nc3cnccn3c2Nc2ccc(C(C)C)cc2)ccc1O | i | i | i | i | i | i
COCCCNc1nc2ccccc2nc1NS(=O)(=O)c1ccc(OC)cc1 | i | i | i | i | i | i
CC(C)c1ccc2c(c1)C(N1CCN(C)CC1)Cc1cccnc1S2 (centres undefined) | i | i | i | i | i | -104.3
Cc1cc(Cl)ccc1OCC(=O)NC1CCN(C(C)C)CC1 | nt | i | nt | nt | nt | nt
SMILES | Akt phos inh | LDHA block | DRD3 agonist | RGS4 inh | PI4K2A inh | D3 antag
C=C1C(=O)C23CCC4C(C)(C(=O)OC)CCCC4(C)C2CCC1(O)C3 (centres undefined) | i | i | i | ? | i | -105.8
c1ccc2c(c1)OC(CCCN1CCCCC1)c1ccccc1S2 (centres undefined) | i | i | i | i | i | i
COc1ccc(C2=Nc3ccc(OC(F)(F)F)cc3NC(c3cccnc3)=N2)cc1 | nt | i | 36.5 | i | i | nt
COc1ccc(/C=C2\CCC(C3CCCC3)C2=O)cc1 (centres undefined) | i | i | i | i | i | i
CC(C)n1[nH]c2ccccc2c1=O | i | i | i | nt | i | -66.0
CCOC(=O)CSC1=C(C#N)C(=O)NC(c2ccc(OC)cc2)S1 (centres undefined) | i | i | i | ? | i | -57.5
COCCN1C(=O)c2n[nH]c(-c3ccco3)c2C1c1ccccc1 (centres undefined) | nt | i | nt | nt | nt | nt
CCOc1cccc(OCCOCCN(C)Cc2ccccc2)c1 | i | i | i | i | i | -64
NC(=O)C(c1ccccc1)N(Cc1cccs1)C1CC1 (centres undefined) | nt | i | nt | nt | nt | nt
Cc1ccc(S(=O)(=O)C(C#N)c2nc3ccccc3nc2N(C)C)cc1 (centres undefined) | nt | i | nt | nt | nt | nt
Cc1ccc(N(CC(O)CN2CCCCC2)S(=O)(=O)c2ccc(C)cc2)cc1 (centres undefined) | i | i | i | i | i | -51.6
COn1cnnc1-c1ccccc1 | i | i | i | i | i | ?
COc1ccc2c(C)c(CC(=O)NCCc3ccccc3F)c(=O)oc2c1C | nt | i | nt | nt | nt | nt
Cc1ccc(C)c(-c2cc(C(=O)Nc3sc(C)c(C)c3C(N)=O)c3ccccc3n2)c1 | i | i | 45.8 | i | i | i
CCN1CCCC(NC(=O)c2cc([N+](=O)[O-])ccc2OC)C1 (centres undefined) | i | i | i | i | i | -59.6
Cc1c(C)c2cc(Cl)c(OC(C)C(=O)NCc3cccnc3)cc2oc1=O (centres undefined) | nt | i | nt | nt | nt | nt
CC1CC(C)(C)Nc2ccc(N=O)cc21 (centres undefined) | i | i | i | i | i | -84.1
CC1(C)CC(=O)C(N=Nc2cccc([N+](=O)[O-])c2)=C(O)C1 | i | i | i | i | i | -67.2
Fc1ccc(-c2nc(COc3ccccc3Br)co2)cc1 | nt | i | nt | nt | nt | nt
Cc1cccc(OCCN2CCOCC2)c1C | i | i | 54 | i | i | i
CCCCC(=O)Nc1nnc(S(=O)(=O)N(CC)c2ccccc2)s1 | i | i | i | i | i | i
CCCNc1c(NC(=O)c2ccc(OC)c(OC)c2)c(=O)oc2ccccc12 | nt | i | nt | nt | nt | nt
Oc1ccccc1-c1nc(/C=C/c2ccccc2Cl)no1 | nt | i | 88 | i | i | nt
Cc1cccc(NC(=S)N/N=C/C2=CCC3CC2C3(C)C)c1C (centres undefined) | nt | i | nt | nt | nt | nt
C#CC(=O)N(c1ccc(OC)cc1OC)C(C(=O)NC1CCCC1)c1cccs1 (centres undefined) | i | i | i | ? | i | -50.7
S=C(NCc1ccco1)NCC(c1ccco1)N1CCCCC1 (centres undefined) | i | i | i | i | i | -65.8
